For assay [1], the target named is Nuclear receptor subfamily 1 group I member 2 (Homo sapiens) (UniProt O75469). As to the kind of experiment: Human pregnane X receptor (PXR) small molecule agonists, qHTS assay (AID 1346982). Further: nearly all actives have a fitted effect of over 35% in size. Further: potency means the concentration at half of the fitted maximal effect. The method, boiled down:
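Agonist mode qHTS: PXR-Luc HepG2 cells plated 5 hr before DMSO-dissolved compounds were pinned in, cultured 24 hr at 37 C, 5% CO2; ONE-Glo luminescence readout.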

The target of assay [2] is Cytochrome P450 2D6 (Homo sapiens) (UniProt P10635). As to the kind of experiment: Cytochrome P450 Family 2 Subfamily D Member 6 (CYP2D6) small molecule antagonists: luciferase reporter qHTS assay (AID 1671196). Further: nearly all actives have a fitted effect of over 50% in size. Further: potency means the concentration at half of the fitted maximal effect. On activity change, negative = inhibition: series mostly up to about 120 µM. The method, boiled down:
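P450-Glo format: CYP2D6 converts a proluciferin substrate to luciferin in an NADPH-driven reaction lasting 1 h at room temperature. Light output, proportional to CYP2D6 activity, reflects interference by test chemicals.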

The target of assay [3] is Cytochrome P450 2C19 (Homo sapiens) (UniProt P33261). The assay can be described thus: Cytochrome P450 Family 2 Subfamily C Member 19 (CYP2C19) small molecule antagonists: luciferase reporter qHTS assay (AID 1671197). Further: nearly all actives have a fitted effect of over 65% in size. Further: potency means the concentration at half of the fitted maximal effect. On activity change, negative = inhibition: series mostly up to about 120 µM. The gist of the method: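 Luminescent readout of CYP2C19 activity: luciferin product detected 20 min after adding detection reagent. Before that, compound and enzyme-substrate mix preincubated 10 min at room temperature; NADPH-regenerating system started a 1 h, 37C reaction. Ketoconazole as positive control.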

Assay [4] deals with Cytochrome P450 2C9 (Homo sapiens) (UniProt P11712). The assay can be described thus: Cytochrome P450 Family 2 Subfamily C Member 9 (CYP2C9) small molecule antagonists: luciferase reporter qHTS assay (AID 1671198). Further: nearly all actives have a fitted effect of over 50% in size. Further: potency means the concentration at half of the fitted maximal effect. On activity change, negative = inhibition: series mostly up to about 120 µM. The gist of the method:
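CYP2C9 activity was measured with a P450-Glo proluciferin substrate. Enzyme–substrate mix was held with compound for 10 min at room temperature, then NADPH regeneration solution was added for 1 h at 37C. Luciferin product was read as luminescence.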

Assay [5] deals with Cytochrome P450 1A2 (Homo sapiens) (UniProt P05177). As to the kind of experiment: Cytochrome P450 Family 1 Subfamily A Member 2 (CYP1A2) small molecule antagonists: luciferase reporter qHTS assay (AID 1671199). Further: nearly all actives have a fitted effect of over 50% in size. Further: potency means the concentration at half of the fitted maximal effect. On activity change, negative = inhibition: series mostly up to about 120 µM. The gist of the method:
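Inhibition of CYP1A2 conversion of proluciferin to luciferin, detected by luminescence. Reaction run 1 h at room temperature with NADPH regeneration after brief compound preincubation.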

Assay [6] deals with Voltage-gated inwardly rectifying potassium channel KCNH2 (Homo sapiens) (UniProt Q12809). As to the kind of experiment: Human Ether-a-go-go-Related Gene (hERG) channel small molecule antagonists: fluorescence cell-based qHTS assay (AID 1671200).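 Further: hERG-expressing U2OS cells given a thallium stimulus after FluxOR II dye loading; series mostly up to about 77 µM; nearly all actives have a fitted effect of over 50% in size.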 The method, boiled down:
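First, 1000 cells per well are seeded and cultured overnight at 37 C. Next, FluxOR II dye is loaded for 1 h at room temperature, protected from light. After 10 more minutes, stimulus is added and fluorescence is read.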

For assay [7], the target named is Cytochrome P450 3A4 (Homo sapiens) (UniProt P08684). As to the kind of experiment: Cytochrome P450 Family 3 Subfamily A Member 4 (CYP3A4) small molecule antagonists: luciferase reporter qHTS assay (AID 1671201). Further: nearly all actives have a fitted effect of over 50% in size. Further: potency means the concentration at half of the fitted maximal effect. On activity change, negative = inhibition: series mostly up to about 120 µM. The method, boiled down: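 Enzyme and proluciferin substrate are mixed with test chemicals for 10 min, then NADPH regeneration system drives turnover for 1 h at room temperature. A detection reagent halts the reaction; luminescence after 20 min gives relative activity.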

In assay [8] the target is Nuclear receptor subfamily 1 group I member 2 (Homo sapiens) (UniProt O75469). The assay can be described thus: CYP3A4 induction through human pregnane X receptor (PXR) by small molecules, qHTS assay (AID 1346984). Further: nearly all actives have a fitted effect of over 40% in size. The method, boiled down: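 Steps: seed DPX-2 cells, 5 hr at 37C; pin-transfer compounds; 24 hr at 37C; add Luciferin-IPA (3uM final), 3 hr at 37C; add One-Glo, 30 min RT; read luminescence.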

Assay [9] has the same target. The assay can be described thus: Human pregnane X receptor (PXR) activation by small molecules, qHTS assay (AID 1346985). Further: nearly all actives have a fitted effect of over 40% in size. The gist of the method:
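DPX-2 cells (HepG2 co-transfected with a PXR response element and a CYP3A4-promoter luciferase construct) were seeded at 2,000 per well, rested 5 hr at 37C, then exposed to DMSO-dissolved compounds for 24 hr. Activation was read as luciferase luminescence.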

Assay [10] has as its target Nuclear receptor subfamily 1 group I member 2 (Rattus norvegicus) (UniProt Q9R1A7). As to the kind of experiment: Rat pregnane X receptor (rPXR) activation by small molecules, qHTS assay (AID 1346983). Further: nearly all actives have a fitted effect of over 20% in size. The conditions noted are these: rPXR luciferase reporter cells, One-Glo luminescence, 24 h; active compounds read high. The gist of the method:
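Cell-based rPXR luciferase reporter assay, 2,000 cells per well, rested 5hr at 37 C before compound addition in DMSO, then 24 hr at 37 C. One-Glo reagent was added and luminescence read after 30 min at room temperature.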

Inconclusive results are not listed. Unmarked numbers belong to inactive results. Active and inactive are the calls of the source. The call rests on the fitted dose curve; in most records, active means well fitted curve in the direction sought with a large enough effect in the repeat runs; inconclusive means weak or mixed curves; inactive means no such curve, though single readings can be large; an effect the other way counts as inactive or inconclusive.
On the % scale 0 is the no-effect control and ±100 the full control effect.

Sequence of Cytochrome P450 2C9 (Homo sapiens) (P11712 whole entry, looked up): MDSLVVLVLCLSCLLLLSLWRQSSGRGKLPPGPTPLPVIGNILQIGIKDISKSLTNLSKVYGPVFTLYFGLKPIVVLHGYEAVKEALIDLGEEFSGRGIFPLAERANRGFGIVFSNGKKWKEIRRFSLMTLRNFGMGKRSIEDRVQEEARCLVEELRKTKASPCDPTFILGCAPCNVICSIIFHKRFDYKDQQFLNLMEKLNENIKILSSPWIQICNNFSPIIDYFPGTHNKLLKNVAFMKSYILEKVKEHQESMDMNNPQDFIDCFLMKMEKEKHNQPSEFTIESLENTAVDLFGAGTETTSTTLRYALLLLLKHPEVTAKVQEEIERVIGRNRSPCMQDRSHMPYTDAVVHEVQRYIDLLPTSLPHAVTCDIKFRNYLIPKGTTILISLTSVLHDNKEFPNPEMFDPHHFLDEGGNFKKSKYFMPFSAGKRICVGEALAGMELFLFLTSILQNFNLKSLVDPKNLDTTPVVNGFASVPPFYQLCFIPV
Sequence of Nuclear receptor subfamily 1 group I member 2 (Homo sapiens) (O75469 whole entry, looked up): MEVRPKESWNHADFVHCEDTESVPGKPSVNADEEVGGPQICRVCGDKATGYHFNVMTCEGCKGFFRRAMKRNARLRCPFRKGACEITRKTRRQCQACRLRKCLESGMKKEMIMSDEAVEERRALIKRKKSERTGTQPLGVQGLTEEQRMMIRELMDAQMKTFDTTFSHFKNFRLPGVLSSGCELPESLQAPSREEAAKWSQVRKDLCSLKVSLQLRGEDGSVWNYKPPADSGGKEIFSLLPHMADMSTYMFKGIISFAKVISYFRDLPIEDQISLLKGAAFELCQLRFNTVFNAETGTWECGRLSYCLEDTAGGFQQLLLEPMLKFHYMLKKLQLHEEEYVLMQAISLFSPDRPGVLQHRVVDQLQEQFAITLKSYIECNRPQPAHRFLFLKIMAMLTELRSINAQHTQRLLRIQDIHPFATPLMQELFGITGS
Sequence of Cytochrome P450 2C19 (Homo sapiens) (P33261 whole entry, looked up): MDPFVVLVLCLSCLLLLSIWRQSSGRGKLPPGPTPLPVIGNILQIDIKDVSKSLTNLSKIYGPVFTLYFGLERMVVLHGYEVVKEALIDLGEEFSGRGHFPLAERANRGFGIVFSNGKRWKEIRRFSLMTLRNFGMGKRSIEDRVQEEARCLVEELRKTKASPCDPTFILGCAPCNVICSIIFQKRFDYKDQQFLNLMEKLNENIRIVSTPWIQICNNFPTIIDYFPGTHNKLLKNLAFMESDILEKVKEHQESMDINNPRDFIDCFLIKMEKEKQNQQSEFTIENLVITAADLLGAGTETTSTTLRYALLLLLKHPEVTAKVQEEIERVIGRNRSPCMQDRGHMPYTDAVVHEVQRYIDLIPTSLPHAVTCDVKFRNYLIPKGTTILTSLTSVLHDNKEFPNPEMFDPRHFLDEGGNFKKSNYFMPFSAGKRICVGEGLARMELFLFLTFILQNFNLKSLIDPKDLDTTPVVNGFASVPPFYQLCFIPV
Sequence of Voltage-gated inwardly rectifying potassium channel KCNH2 (Homo sapiens) (Q12809 whole entry, looked up): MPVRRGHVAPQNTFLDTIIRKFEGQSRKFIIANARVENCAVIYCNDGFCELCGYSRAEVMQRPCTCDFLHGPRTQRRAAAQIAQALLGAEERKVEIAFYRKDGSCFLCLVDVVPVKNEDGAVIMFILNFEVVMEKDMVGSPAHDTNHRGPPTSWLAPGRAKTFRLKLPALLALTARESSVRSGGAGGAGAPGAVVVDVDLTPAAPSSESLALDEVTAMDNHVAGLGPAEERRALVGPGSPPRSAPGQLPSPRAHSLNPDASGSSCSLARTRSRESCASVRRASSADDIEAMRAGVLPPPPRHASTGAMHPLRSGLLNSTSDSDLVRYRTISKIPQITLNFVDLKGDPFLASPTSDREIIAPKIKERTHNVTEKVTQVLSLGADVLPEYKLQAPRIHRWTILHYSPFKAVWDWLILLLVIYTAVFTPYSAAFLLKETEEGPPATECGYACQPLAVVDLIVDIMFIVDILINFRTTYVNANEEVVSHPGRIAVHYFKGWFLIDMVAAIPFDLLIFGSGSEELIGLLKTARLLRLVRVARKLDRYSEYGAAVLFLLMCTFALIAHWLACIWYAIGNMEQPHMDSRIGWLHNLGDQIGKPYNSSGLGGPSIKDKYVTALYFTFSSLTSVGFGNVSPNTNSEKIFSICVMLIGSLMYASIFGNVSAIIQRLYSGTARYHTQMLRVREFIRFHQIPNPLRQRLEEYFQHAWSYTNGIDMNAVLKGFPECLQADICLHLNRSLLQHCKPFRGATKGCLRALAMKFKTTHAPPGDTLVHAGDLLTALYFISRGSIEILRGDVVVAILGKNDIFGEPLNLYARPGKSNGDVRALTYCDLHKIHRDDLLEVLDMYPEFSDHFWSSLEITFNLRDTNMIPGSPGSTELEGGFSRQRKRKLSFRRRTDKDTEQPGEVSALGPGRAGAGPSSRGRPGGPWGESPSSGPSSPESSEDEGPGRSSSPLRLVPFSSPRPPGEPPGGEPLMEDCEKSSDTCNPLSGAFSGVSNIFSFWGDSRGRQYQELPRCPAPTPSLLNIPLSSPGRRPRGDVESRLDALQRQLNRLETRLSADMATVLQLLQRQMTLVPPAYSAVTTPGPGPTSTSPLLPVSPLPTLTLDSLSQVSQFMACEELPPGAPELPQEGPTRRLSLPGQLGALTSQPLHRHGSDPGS
Sequence of Cytochrome P450 3A4 (Homo sapiens) (P08684 whole entry, looked up): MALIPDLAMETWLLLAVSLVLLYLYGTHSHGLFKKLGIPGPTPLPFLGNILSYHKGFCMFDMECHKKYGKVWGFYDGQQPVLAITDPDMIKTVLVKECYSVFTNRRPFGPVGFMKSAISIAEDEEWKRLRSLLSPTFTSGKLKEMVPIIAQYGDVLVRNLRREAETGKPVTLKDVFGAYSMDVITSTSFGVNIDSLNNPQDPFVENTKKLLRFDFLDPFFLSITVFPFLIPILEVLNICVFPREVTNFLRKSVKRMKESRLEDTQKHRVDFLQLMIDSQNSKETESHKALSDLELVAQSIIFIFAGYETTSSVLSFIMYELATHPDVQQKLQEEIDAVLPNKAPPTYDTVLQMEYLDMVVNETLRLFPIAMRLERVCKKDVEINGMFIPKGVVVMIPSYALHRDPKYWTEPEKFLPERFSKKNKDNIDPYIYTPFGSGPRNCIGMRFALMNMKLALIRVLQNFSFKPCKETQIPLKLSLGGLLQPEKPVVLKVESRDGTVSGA
Sequence of Cytochrome P450 1A2 (Homo sapiens) (P05177 whole entry, looked up): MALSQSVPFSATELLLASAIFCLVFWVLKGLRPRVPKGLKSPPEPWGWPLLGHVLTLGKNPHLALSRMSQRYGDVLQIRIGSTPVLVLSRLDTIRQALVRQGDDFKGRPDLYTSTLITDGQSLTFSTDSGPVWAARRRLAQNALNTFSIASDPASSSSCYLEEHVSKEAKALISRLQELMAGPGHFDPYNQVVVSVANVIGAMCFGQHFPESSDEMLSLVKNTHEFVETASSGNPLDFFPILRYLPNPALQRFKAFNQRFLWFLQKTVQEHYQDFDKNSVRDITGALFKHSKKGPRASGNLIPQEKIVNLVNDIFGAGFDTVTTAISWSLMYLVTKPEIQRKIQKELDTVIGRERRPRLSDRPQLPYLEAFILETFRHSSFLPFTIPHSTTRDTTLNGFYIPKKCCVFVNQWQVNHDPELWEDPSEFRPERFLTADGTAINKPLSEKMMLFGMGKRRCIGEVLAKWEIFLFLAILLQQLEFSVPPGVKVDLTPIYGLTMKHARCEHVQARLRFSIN
Sequence of Cytochrome P450 2D6 (Homo sapiens) (P10635 whole entry, looked up): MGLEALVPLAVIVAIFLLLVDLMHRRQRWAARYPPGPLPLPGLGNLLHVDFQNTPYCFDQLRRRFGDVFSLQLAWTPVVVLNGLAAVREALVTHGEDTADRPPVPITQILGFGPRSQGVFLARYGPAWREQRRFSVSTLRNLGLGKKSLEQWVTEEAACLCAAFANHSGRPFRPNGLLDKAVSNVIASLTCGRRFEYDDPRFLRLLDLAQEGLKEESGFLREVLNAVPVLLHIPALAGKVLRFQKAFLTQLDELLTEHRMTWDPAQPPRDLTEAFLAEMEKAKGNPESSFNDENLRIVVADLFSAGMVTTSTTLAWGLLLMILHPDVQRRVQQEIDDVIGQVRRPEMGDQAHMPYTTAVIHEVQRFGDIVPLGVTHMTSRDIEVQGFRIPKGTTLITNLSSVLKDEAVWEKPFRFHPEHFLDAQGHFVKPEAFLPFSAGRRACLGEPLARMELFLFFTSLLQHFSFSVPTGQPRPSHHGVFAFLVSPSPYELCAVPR
Sequence of Nuclear receptor subfamily 1 group I member 2 (Rattus norvegicus) (Q9R1A7 whole entry, looked up): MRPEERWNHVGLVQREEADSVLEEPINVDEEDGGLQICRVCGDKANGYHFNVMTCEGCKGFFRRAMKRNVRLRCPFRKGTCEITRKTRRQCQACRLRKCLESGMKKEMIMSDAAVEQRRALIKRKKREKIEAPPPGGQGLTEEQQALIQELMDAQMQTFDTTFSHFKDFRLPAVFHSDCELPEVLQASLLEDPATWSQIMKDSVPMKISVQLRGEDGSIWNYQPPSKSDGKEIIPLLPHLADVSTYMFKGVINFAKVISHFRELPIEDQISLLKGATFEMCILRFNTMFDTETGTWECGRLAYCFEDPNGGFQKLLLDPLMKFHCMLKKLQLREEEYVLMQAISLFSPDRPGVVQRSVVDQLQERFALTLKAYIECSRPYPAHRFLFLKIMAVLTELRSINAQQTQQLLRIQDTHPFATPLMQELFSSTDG

Regarding `CC(C)NC(=O)c1ccc(C=O)cc1`, the Potency result in [1], in assay [2], in assay [3], in assay [4], in [6] and in assay [7] was “inactive” throughout. Besides, the Potency in assay [5] is 34.7 µM (active).
Consider `OCC1(CO)COCOC1`, for which the Potency entry in assay [1], in [2], in [3], in [4], in assay [5] and in [6] was “inactive” throughout. Besides, the Potency entry in [7] was “inactive”.
On to `C[C@]12CCC(=O)C=C1CC[C@H]1[C@@H]3CC[C@](O)(C(=O)CO)[C@@]3(C)C[C@H](O)[C@@]12F`, for which the Potency result in assay [1], in [8], in assay [9], in assay [2], in assay [3] and in [5] was “inactive” throughout. For the same molecule, in [6], the Potency result was “inactive”.
Take `CCN(CC)CCN`: the Potency result in assay [1], in assay [2], in assay [3], in [4], in assay [5] and in assay [6] was “inactive” in each case. Further, the Potency entry in assay [7] was “inactive”.
Take `Cc1cc(C)c(C(=O)O)c(C)c1`: the Potency entry in assay [1], in [2], in assay [3], in assay [4], in assay [6] and in assay [7] was “inactive” in each case. Also, in assay [5], the Potency was 39.9 µM (active).
Turning to `Cc1ccc2c(c1)C(=O)c1ccccc1C2=O`, the Potency is 15.3 µM (active) in [1]; 28.2 µM (active) in [2]; 11.2 µM (active) in [3]; 12.6 µM (active) in [4]; 8.91 µM (active) in assay [5]; 7.07 µM (active) in assay [7]. In assay [6], the Potency result is “inactive”.
Consider `Cc1cccc(Cl)c1`, for which the Potency entry in assay [1], in assay [2], in assay [3], in [4], in assay [5] and in assay [6] was “inactive” in each case. Further, the Potency result in assay [7] is “inactive”.
On to `COCCc1ccccn1`, for which the Potency entry in [1], in assay [2], in assay [3], in assay [4], in [5] and in assay [6] was “inactive” throughout. In assay [7], the Potency entry was “inactive”.
In the case of `CCCCCCCCCCCCCCCCCCOCCO`, in assay [1], the activation was 0.259% [at 19 µM]. In addition, the activity change, negative = inhibition in [2] was -7.3% [at 23.6 µM]; in assay [3], 7.26% [at 23.6 µM]; in assay [4], -10.3% [at 23.6 µM]; in [6] it was 3.84% [at 15.8 µM]; in assay [7], 11.9% [at 23.6 µM]. Besides, the Potency in [5] was 7.12 µM (active).
Take `CCC(=O)c1c(O)cc(O)cc1O`: the Potency result in [1], in assay [8], in assay [9], in assay [3] and in [6] was “inactive” in each case. Further, the Potency in assay [2] is 27.5 µM (active); in [4], 13.8 µM (active); in [5] it was 12.9 µM (active).
`CC(=O)O[Si](C)(OC(C)=O)OC(C)=O`: the Potency result in [1], in [2], in [3], in assay [4], in assay [5] and in assay [6] was “inactive” in each case. In [7], the Potency is 5.15 µM (active).
`O/N=C/C=N/O`: the Potency result in assay [1], in [3], in assay [4], in assay [5], in assay [6] and in assay [7] was “inactive” each time. Also, the Potency in [2] is 39.9 µM (active).
In the case of `CO[Si](CCCn1c(=O)n(CCC[Si](OC)(OC)OC)c(=O)n(CCC[Si](OC)(OC)OC)c1=O)(OC)OC`, the Potency result in assay [1], in assay [2], in assay [3], in assay [4], in [5] and in [6] was “inactive” each time. Besides, the Potency in assay [7] was 17.7 µM (active).
In the case of `C=C(C)C1CC=C(C)C(=O)C1` (stereo not given), the Potency result in assay [1], in assay [2], in [3], in assay [4], in [5] and in assay [6] was “inactive” each time. For the same molecule, the Potency entry in [7] is “inactive”.
Turning to `CCCCCCCCCCOC(C)=O`, the Potency result in [1], in assay [2], in assay [3], in assay [4], in assay [5] and in assay [6] was “inactive” throughout. Also, in [7], the Potency entry was “inactive”.
Regarding `CC1=C(C(=O)O)N2C(=O)[C@@H](NC(=O)[C@H](N)c3ccccc3)[C@H]2SC1`, the Potency entry in assay [1] and in [9] was “inactive” throughout. Besides, in [10], the max activation is -2.36%.
In the case of `CCCCCCCCCCCCCCC(=O)NC(CO)CCCCCCCCCCCCCC` (stereo not given), the Potency result in assay [1], in assay [2], in [3], in assay [4], in [6] and in assay [7] was “inactive” throughout. In addition, the Potency in assay [5] is 63.8 µM (active).
As for `CO/N=C(/C(=O)N[C@@H]1C(=O)N2C(C(=O)[O-])=C(C[n+]3ccn4ncccc43)CS[C@H]12)c1nsc(N)n1`, the Potency entry in assay [1], in [2], in [3], in [4], in assay [6] and in assay [7] was “inactive” throughout. Besides, in [5], the Potency was 27.5 µM (active).
In the case of `C=CC(=O)OCC1CCCO1` (stereo not given), the Potency entry in assay [1], in assay [2], in assay [3], in assay [4], in assay [5] and in [6] was “inactive” throughout. Further, the Potency result in assay [7] was “inactive”.

Source of the values: PubChem BioAssay (Tox21).
